GLP-1R agonist = GLP-1 receptor (human) agonism; P43220; HEK293 GLP-1R CRE-luciferase, luminescence, 4-6 h; cells express a hypersensitive GLP-1R form; Potency, µM (highest dose often 45.6 µM), for the others: top-dose activation, hits mostly activators; 380,000 tested, 0.007% active; also: % of control where 0% means no effect
HEK293 tox = cytotoxicity in counter-screen for GLP-1R inverse agonists; HEK293 cAMP-luciferase reporter cells, luminescence, 24 h; 410,000 tested, 0.13% active; Potency, µM (top dose mostly 38.3 µM), for the others: at the top dose activity change, negative = inhibition, usual class: inhibitors; AID 624418;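 also: loss of luciferase light is scored as toxicity; % is scaled to controls: 0 for no effect and ±100 for the full control effect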
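Here, cytotoxicity is scored as loss of luminescence. The MLSMR collection was tested on cells seeded in medium containing 10% Nu serum, with a 24 hr compound exposure preceded by 12 hours of culture.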
PTHR1 agonist = PTHR1 (human) receptor agonism. Potency, µM (doses to about 115 µM), inactives show top-dose activation, most hits filed as activators. 410,000 tested, 0.075% active. HEK293 GP2 PTHR1 cells, GloSensor cAMP luminescence, 1 h. Q03431; also: nearly all actives have a fitted effect of over 55% in size
Target sequence (Q03431 whole entry, looked up): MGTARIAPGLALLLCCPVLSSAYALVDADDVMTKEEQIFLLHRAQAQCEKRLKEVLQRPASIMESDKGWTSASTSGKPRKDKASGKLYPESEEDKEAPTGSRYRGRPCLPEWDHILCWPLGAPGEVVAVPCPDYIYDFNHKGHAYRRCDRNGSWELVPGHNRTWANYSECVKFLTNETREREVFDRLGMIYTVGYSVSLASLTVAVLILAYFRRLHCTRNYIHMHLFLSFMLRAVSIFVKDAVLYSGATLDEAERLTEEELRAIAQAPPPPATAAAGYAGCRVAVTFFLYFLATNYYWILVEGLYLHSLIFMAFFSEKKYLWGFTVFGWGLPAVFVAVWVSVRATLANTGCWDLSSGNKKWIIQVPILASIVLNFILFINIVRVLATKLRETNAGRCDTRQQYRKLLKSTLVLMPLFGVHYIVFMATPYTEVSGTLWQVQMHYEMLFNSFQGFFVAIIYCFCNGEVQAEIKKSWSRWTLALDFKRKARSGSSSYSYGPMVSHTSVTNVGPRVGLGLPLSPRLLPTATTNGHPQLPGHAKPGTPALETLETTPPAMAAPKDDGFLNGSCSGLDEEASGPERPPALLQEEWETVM
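HEK-293-derived GP2 cells expressing PTHR1 and a GloSensor cAMP reporter, 3,000/well, plated overnight, given luciferin plus IBMX (each 0.5 mM as added) for 1 h at 37 °C, then compound for 1 h at 37 °C. Luminescence was read after 15 min at room temperature.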
GLP1R inv ag = GLP-1 receptor (human) inverse agonism | P43220 | HEK293 GLP-1R CRE-luciferase, luminescence, 24 h; GLP-1R form is constitutively active | Potency, µM (series often up to 38.3 µM), for the others: top-dose activity change, negative = inhibition, hits mostly inhibitors | 410,000 tested, 1.6% active | AID 624417; also: % is scaled to controls: 0 for no effect and ±100 for the full control effect; nearly all actives have a fitted effect of over 55% in size
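Using stably transfected HEK293 (constitutively active GLP-1R, cAMP-luciferase reporter), compounds were incubated 24 hr and luciferase measured by luminescence.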
Active calls of the source: *; i = inactive; ? = inconclusive; . = not tested or not shown; ! = not active in a repeat; [ ] = another dose, or the depositor's remark. Compounds with a hit are over-represented: about 1.7% of the library has one in this group of screens. Calls follow the shape of the dose curve; as a rule, active = well fitted curve in the direction sought with a large enough effect; inconclusive = small, poorly fitted or top-dose-only effect, or another doubt; inactive = no such curve, though single readings can be large; an effect the other way counts as inactive or inconclusive. Potency is read from the fitted curve at half-maximal effect.

SMILES	GLP-1R agonist	HEK293 tox	PTHR1 agonist	GLP1R inv ag
COc1cc(OC)nc(-n2ncc(Br)c(Br)c2=O)n1	-4.6%	3.16µM*	-30.2%	?
Cc1ccn2c(Nc3ccccc3C)c(-c3ccccc3)nc2c1	.	-0.3%	-47.7%	?
CCCCC1CCC(C(=O)N2CC(=O)Nc3ccc(Cl)cc3C2c2ccc(F)cc2)CC1 (centres undefined)	.	0.3%	i	?
CN(C)S(=O)(=O)c1ccc(Cl)c(NC(=O)CN2CCCCCC2)c1	22.8%	15.7%	-2.9%	?
O=C(Nc1cccc(Cl)c1)c1ccc2nc(Cc3ccccc3)oc2c1	.	?	-35.3%	10µM*
CNc1ccccc1C(C)(C)c1cc(-c2cc(C)cc(C)c2)no1	0.2%	12.0%	i	?
Clc1cc(Cl)c(OCC#CI)cc1Cl	-4.4%	.	.	.
COc1ccc(/C=C2\SC(=S)N(CCCC(=O)N3CCN(C)CC3)C2=O)cc1	2.8%	?	19.0%	?
O=C(Nc1nc2c(F)cccc2s1)c1ccc2c(c1)OCCO2	0.2%	-12.6%	-32.5%	?
CCOc1ccc(N(Cc2cc3cc(C)ccc3[nH]c2=O)C(=O)c2cccc(Cl)c2)cc1	.	0.0%	-1.5%	2.6%
CC1CCC(NC(=O)c2ccc3c(c2)N(Cc2ccccc2F)C(=O)c2ccccc2S3)CC1 (centres undefined)	.	11.7%	i	?
COc1ccc2nc(NC(=O)C3CSC4(C)CCC(=O)N34)sc2c1 (centres undefined)	-3.6%	-5.1%	-24.6%	-26.7%
COc1cc(CN2CCC(C(=O)NC(c3ccc(F)cc3)c3ccc4ccccc4n3)CC2)cc(OC)c1 (centres undefined)	-0.5%	-10.6%	i	2.82µM*
CCOc1ccc(C2=C(C=C(C#N)C#N)C(c3ccccc3)c3ccccc3O2)cc1 (centres undefined)	-3.7%	-12.3%	-24.8%	6.31µM*
CCCCCc1ccc(OCCC[n+]2ccccc2)c(CCCCC)c1	0.7%	?	-33.4%	7.94µM*
CCOc1ccccc1C(=O)NC1CC2CCCC(C1)N2Cc1nnnn1Cc1ccco1 (centres undefined)	6.9%	-3.8%	i	?
CCC1=Nc2cc(C(=O)NC3CCCC3)ccc2Sc2ccc(Cl)cc21	.	?	12.2%	?
COc1ccc(Cl)cc1NC(=O)CSc1cn(CC(=O)N2CCCCCC2)c2ccccc12	.	-9.1%	-37.6%	?
O=C(CSCC(=O)N1CCCCC1)Nc1nc(-c2ccccc2)c(-c2ccccc2)s1	-2.9%	-5.3%	-46.1%	5.62µM*
Cc1c(C)c2cccnc2c2ncccc12	1.9%	0.891µM*	?	?
Cc1ccc(SCC(=O)Nc2ccccc2N2CCOCC2)cc1	11.3%	3.4%	i	7.94µM*
CC(=O)c1nn(-c2ccccc2)cc1C(=O)c1cccc(Br)c1	-1.6%	0.6%	i	3.8%
CC(Oc1ccc(Cl)cc1Cl)C(=O)NC(=S)N1CCc2ccccc21 (centres undefined)	-12.4%	?	-1.1%	10µM*
Cc1ccc(-c2cc(=O)c3cc(F)ccc3[nH]2)cc1	0.6%	-0.3%	-35.9%	-16.0%
Cc1ccc(-c2cc(=O)c3cc(C)ccc3[nH]2)cc1	-9.8%	-38.1%	-80.0%	3.16µM*
SMILES	GLP-1R agonist	HEK293 tox	PTHR1 agonist	GLP1R inv ag
Cc1ccc(NC(=O)CN2C(=O)CSc3ccc(S(=O)(=O)N(C)C)cc32)c(C)c1	.	0.9%	-23.3%	-5.8%
Cc1nn(Cc2c(F)c(F)c(F)c(F)c2F)c(C)c1NC(=O)c1ccc(COc2ccccc2Cl)o1	-3.1%	-7.0%	-9.6%	10µM*
CCN(CC)CCNC(=O)c1cc2cc(Br)ccc2s1	-2.6%	30.5%	-1.4%	3.16µM*
CC1CCN(S(=O)(=O)N2CCCC(C(=O)NCc3ccccc3Cl)C2)CC1 (centres undefined)	6.5%	10.1%	-0.6%	7.08µM*
CC(C)NC(=O)NC(=O)COC(=O)c1c2c(nc3ccccc13)CCC2	5.6%	?	-43.2%	10µM*
CCCn1c(CCC(=O)Nc2cc(Cl)c(OC)cc2OC)nc2cccnc21	.	2.4%	-37.6%	13.3%
CCOC(=O)c1ccc(NC(=O)Nc2ccc(F)cc2)cc1	-5.9%	?	-23.8%	4.47µM*
CC1=C(C(=O)Nc2ccc(C)cc2C)C(C(C)C)n2nc(SCc3ccccc3Cl)nc2N1 (centres undefined)	-2.0%	0.8%	i	-19.5%
COc1ccc(C(CCNCc2ccc(OC(C)C)cc2)c2ccccc2OC)cc1 (centres undefined)	-6.6%	?	-32.6%	?
C=CC[C@H](CC(=O)NCCO)C(=O)N[C@H](COC(=O)[C@@H](CC=C)Cc1ccc(F)cc1)Cc1ccccc1	4.2%	?	i	10µM*
COC(=O)c1ccc(/C=C2/SC(=S)N(CCCC(=O)Nc3ccc(O)cc3)C2=O)cc1	-2.0%	?	i	7.94µM*
O=C1[C@H]2[C@@H](c3ccccc3)N[C@]3(CCCN(Cc4ccccc4)C3=O)[C@H]2C(=O)N1Cc1ccccc1	-5.2%	2.2%	-12.4%	-2.6%
CCC1Nc2ncnc(N3CCCCC3)c2N(Cc2ccc(Cl)cc2)C1=O (centres undefined)	-0.8%	-36.1%	-48.9%	10µM*!
CCCN(Cc1nc(-c2ccc(Cl)cc2)no1)CC1CCCO1 (centres undefined)	3.4%	14.7%	-25.2%	?
COc1ccc2c(Cl)c(-c3nnc(SCC(N)=O)n3C)sc2c1	2.4%	-24.8%	i	-8.1%
Cc1ccc(S(=O)(=O)N(CC(=O)Nc2cccc([N+](=O)[O-])c2)C2CCCCC2)cc1	0.0%	-8.1%	-4.4%[57.5 µM]	11.2µM*
Cc1ccccc1OCC(O)CN1CCN(CC(O)COc2ccccc2C)CC1 (centres undefined)	-2.4%	-6.1%	-24.8%	8.91µM*
COc1ccccc1CN(C)C(=O)C(c1ccccc1)c1ccccc1	2.6%	?	-37.8%	12.6µM*
Cc1ccc(C)c(N2CCN(C(=O)C3CCN(c4nc(-c5ccc(C(C)C)cc5)no4)CC3)CC2)c1	.	-7.8%	-22.3%	?
CC(C)(C)OC(=O)N(CCc1ccccc1)Cc1cccc(OCc2cccc(NC(=O)C3CCCC3)c2)c1	18.1%	-11.1%	-2.5%	10µM*
CC(=O)N1CCc2c(sc3c2c(=O)n(CCc2ccccc2)c(=O)n3Cc2cccc(C)c2)C1	0.1%	-3.3%	-24.8%	10.9%
CNC[C@@H]1CC[C@@H](N)[C@@H](O[C@H]2[C@H](O)[C@@H](O[C@H]3OC[C@](C)(O)[C@H](NC)[C@H]3O)[C@H](N)C[C@@H]2N)O1	22.1%	.	.	.
COc1ccccc1C(CNC(=O)c1cccc(S(=O)(=O)Nc2ccc(C)cc2)c1)N1CCCC1 (centres undefined)	-4.5%	-28.4%	-9.2%	5.62µM*
O=C(Nc1ccc2c(c1)N(S(=O)(=O)c1cccs1)CCC2)c1c(F)cccc1Cl	-7.3%	-3.0%	-32.9%	7.94µM*
CC(C)(C)N1C(=O)[C@H]2[C@@H](c3ccc(Br)cc3)N3C(=O)N(c4ccc(Br)cc4)C(=O)[C@@]3(Cc3ccccc3)[C@H]2C1=O	-5.9%	-4.5%	-22.4%	11.2µM*
CC(C)N(Cc1nc(-c2ccc(Cl)cc2)no1)C(=O)c1ccc(C(C)(C)C)cc1	-2.8%	7.8%	-36.3%	-6.7%
COc1cccc(-c2csc(-c3c(N)c(C(=O)c4ccccc4)n4ccccc34)n2)c1	.	0.2%	-28.7%	-13.1%
COc1ccccc1C(=O)NC(=O)COC(=O)Cc1ccc(F)cc1	-9.1%	-1.2%	?	3.0%
